Results reported in PubChem BioAssay (Tox21).
Where “and” joins values, the source holds several entries; their conditions need not be identical. Equal entries are not always repeated. Results filed as inconclusive are left out. Some structures have more than one record in an assay (separate samples or runs), and their calls can disagree. Calls of active or inactive are those of the source. Unless noted, calls follow the shape of the full dose curve.

Tests used:
[1] = biological target: Thyrotropin receptor (Homo sapiens) (UniProt P16473); test: qHTS assay to identify small molecule agonists of the thyroid stimulating hormone receptor (TSHR) signaling pathway (AID 1224843); also: nearly all actives have a fitted effect of over 45% in size; also: potency is read from the fitted curve at half-maximal effect
Thyrotropin receptor (Homo sapiens), sequence (P16473 whole entry, looked up): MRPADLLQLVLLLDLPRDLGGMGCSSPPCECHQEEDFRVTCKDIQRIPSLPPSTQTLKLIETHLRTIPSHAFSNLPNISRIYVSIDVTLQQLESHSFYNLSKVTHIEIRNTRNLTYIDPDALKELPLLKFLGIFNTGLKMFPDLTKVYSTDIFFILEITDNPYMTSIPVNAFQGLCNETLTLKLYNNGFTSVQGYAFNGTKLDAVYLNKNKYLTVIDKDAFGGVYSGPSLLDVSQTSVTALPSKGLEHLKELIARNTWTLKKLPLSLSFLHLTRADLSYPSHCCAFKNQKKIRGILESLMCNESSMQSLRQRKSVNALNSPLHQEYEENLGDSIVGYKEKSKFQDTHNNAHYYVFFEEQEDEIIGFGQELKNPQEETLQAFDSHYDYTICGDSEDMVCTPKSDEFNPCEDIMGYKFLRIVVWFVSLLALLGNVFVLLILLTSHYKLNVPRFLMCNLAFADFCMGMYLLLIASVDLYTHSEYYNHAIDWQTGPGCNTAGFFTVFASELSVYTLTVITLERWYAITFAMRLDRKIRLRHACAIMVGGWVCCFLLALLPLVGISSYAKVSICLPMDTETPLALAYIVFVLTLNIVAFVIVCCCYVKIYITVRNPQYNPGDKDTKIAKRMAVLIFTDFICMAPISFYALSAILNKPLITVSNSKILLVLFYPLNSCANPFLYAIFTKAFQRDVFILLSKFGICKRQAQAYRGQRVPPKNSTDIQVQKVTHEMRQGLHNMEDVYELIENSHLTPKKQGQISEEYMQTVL
In short: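 Agonist-mode screen: TSHR HEK293 cells received test chemicals for half an hour at room temperature, then HTRF cAMP detection reagents for one hour prior to fluorescence measurement. Each chemical ran as a 15-concentration series, triplicated.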

[2] = qHTS assay to identify small molecule agonists of the hypoxia (HIF-1) signaling pathway - cell viability counter screen (AID 1224844); also: nearly all actives have a fitted effect of over 50% in size; also: potency is read from the fitted curve at half-maximal effect
In short: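 HRE-bla ME-180; 0.5% dFBS; cpd 17 h, 37C, 5% CO2; CellTiter-Glo lum., 30 min RT, post-FRET read, same wells.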

[3] = qHTS assay to identify small molecule agonists of H2AX (AID 1224845; active = well fitted activation curve with a large enough effect in the signal ratio in the repeat runs, not every such curve was filed as active; the % refers to the signal ratio)
In short: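 Wild-type CHO-K1 cells, plated overnight, exposed 3hr at 37C to 15 concentrations (0.76% DMSO final). Lysed, then HTRF anti-pH2AX (S139) cryptate and anti-H2AX-d2 antibodies, 24 hr room temperature; 665/620 nm emission read.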

[4] = qHTS assay to identify small molecule agonists of the hypoxia (HIF-1) signaling pathway (AID 1224846; active = well fitted activation curve with a large enough effect in the signal ratio in the repeat runs, not every such curve was filed as active; the % refers to the signal ratio)
In short: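 Reporter induction in HRE-bla ME-180 cells is taken as agonism: cells sit 5 hrs after plating, receive compounds or DMSO only, incubate 17 hrs at 37C under 5% CO2, and are loaded with CCF4-AM for beta-lactamase FRET measurement.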

[5] = qHTS assay to identify small molecule agonists of H2AX - cell viability counter screen (AID 1224847); also: top concentration of the series differs between compounds; nearly all actives have a fitted effect of over 30% in size
In short: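 Cytotoxicity counter screen in wild-type CHO-K1 cells: a 3 hr compound treatment at 37C across 15 concentrations, followed by CellTiter-Glo luminescence to gauge viable cells.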

[6] = qHTS RealTime-Glo MT Cell Viability Assay in HepG2 cells - 24 hour (AID 1224867; active = well fitted curve in the direction sought with a large enough effect in the repeat runs; an effect the other way counts as inactive or inconclusive; also: nearly all actives have a fitted effect of over 50% in size)
In short: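 Cells + NanoLuc/prosubstrate dispensed (600 cells/well) → 5 h at 37 C/5% CO2 → compounds in DMSO transferred → 40 h incubation at 37 C, luminescence read at 0, 8, 16, 24, 32, 40 h.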

[7] = qHTS RealTime-Glo MT Cell Viability Assay in HEK293 cells - 32 hour (AID 1224868; active = well fitted curve in the direction sought with a large enough effect in the repeat runs; an effect the other way counts as inactive or inconclusive; also: top concentration of the series differs between compounds; nearly all actives have a fitted effect of over 50% in size)
In short: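 Tox21 10K qHTS, HEK293, 600 cells/well, RealTime-Glo reagent co-dispensed with cells; 5 h preincubation, compound by pintool, 37 C, luminescence at 0–40 h.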

[8] = A CellTox Green Cytotoxicity Assay to monitor cytotoxicity in HEK293 cells - 0 hour (AID 1224869; active = well fitted curve in the direction sought with a large enough effect in the repeat runs; an effect the other way counts as inactive or inconclusive; also: nearly all actives have a fitted effect of over 50% in size; also: potency is read from the fitted curve at half-maximal effect)
In short: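 Tox21 screen in HEK293: membrane-impermeant cyanine dye fluoresces on binding dead-cell DNA; compound pinned 5 h post-seeding, plates held at 37 C, signal read repeatedly through 40 h.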

[9] = qHTS assay to identify small molecule antagonists of the estrogen related receptor (ERR) signaling pathway from Tox21 library (AID 1224848; active = well fitted curve in the direction sought with a large enough effect in the repeat runs; an effect the other way counts as inactive or inconclusive; also: nearly all actives have a fitted effect of over 50% in size; also: potency is read from the fitted curve at half-maximal effect)
In short: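 Quantitative high-throughput format: ERR reporter cells (2,000/well) pre-incubated 6 h, treated 18 h at 37 C with compounds in DMSO alongside positive and negative controls, then read by ONE-Glo luminescence.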

[10] = qHTS assay to identify small molecule agonists of the estrogen related receptor (ERR) signaling pathway from Tox21 library (AID 1224849); conditions: ERR reporter cell line, ONE-Glo luciferase, 18 h; also: nearly all actives have a fitted effect of over 15% in size
In short: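 Tox21 compounds tested for ERR agonism in an NTP reporter cell line: 18 h treatment at 37 C, then ONE-Glo luminescence.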

[11] = at 92.4 µM (top of the series) unless noted
% is scaled to controls: 0 for no effect and ±100 for the full control effect.

CCCCC/C=C\CCC=O
inactive: Potency [1] | Potency [2] | outcome [3] | outcome [4] | Potency [5] | Potency [6] | Potency [7] | Potency [8]

CC(=O)c1ccccc1O
inactive: Potency [1] | Potency [2] | outcome [3] | outcome [4] | Potency [5] | Potency [9] | Potency [6] | Potency [7] | Potency [8]

Cc1c(NC(C)C)c(=O)n(-c2ccccc2)n1C
inactive: Potency [1] | Potency [2] | outcome [3] | outcome [4] | Potency [9] | activity change, positive = activation [10, 11] 0.236% [at 42.5 µM] | Potency [6] | Potency [7] | Potency [8]

C[C@H]1C[C@@H](O)CC(C)(C)C1
inactive: Potency [1] | Potency [2] | outcome [3] | outcome [4] | Potency [9] | activity change, positive = activation [10, 11] 0.742% | Potency [6] | Potency [7]

OCCCC1CCCCC1
inactive: Potency [1] | Potency [2] | outcome [3] | outcome [4] | Potency [5] | Potency [9] | Potency [6] | Potency [7] | Potency [8]

CC(C)NC(=O)NC(C)C
inactive: Potency [1] | Potency [2] | outcome [3] | outcome [4] | Potency [9] | activity change, positive = activation [10, 11] -2.14% | Potency [6] | Potency [7] | Potency [8]

CCC(=O)OC(C)c1ccccc1 (centres undefined)
inactive: Potency [1] | Potency [2] | outcome [3] | outcome [4] | Potency [9] | activity change, positive = activation [10, 11] 0.422% | Potency [6] | Potency [7] | Potency [8]

O=C1NC(=O)[C@@]2(CCOc3ccc(F)cc32)N1
inactive: Potency [1] | Potency [2] | outcome [3] | outcome [4] | Potency [5] | Potency [6] | Potency [7] | Potency [8]

NC(=O)c1cn(Cc2c(F)cccc2F)nn1
inactive: Potency [1] | Potency [2] | outcome [3] | outcome [4] | Potency [5] | Potency [6] | Potency [8]

CCOC(=O)c1cccc(N)c1
inactive: Potency [1] | Potency [2] | outcome [3] | outcome [4] | Potency [5] | Potency [9] | Potency [7] | Potency [8]

CC1(C)CO[C@@H](CC(=O)O)CN1
inactive: Potency [1] | Potency [2] | outcome [3] | outcome [4] | Potency [5] | Potency [9] | Potency [6] | Potency [7] | Potency [8]

C=CCOCC(CC)(CO)COCC=C
inactive: Potency [1] | Potency [2] | outcome [3] | outcome [4] | Potency [5] | Potency [9] | Potency [6] | Potency [8]

ClC(Cl)(Br)Br
inactive: Potency [1] | Potency [2] | outcome [3] | outcome [4] | Potency [5] | Potency [9] | Potency [6] | Potency [7] | Potency [8]

O=C(CCCN1CCC(O)(c2cccc(C(F)(F)F)c2)CC1)c1ccc(F)cc1
inactive: Potency [1] | Potency [2] | outcome [3] | Potency [5] | Potency [9] | activity change, positive = activation [10, 11] -10.2% [at 42.5 µM] | Potency [6] | Potency [8]

Brc1c(NC2=NCCN2)ccc2nccnc12
inactive: Potency [1] | Potency [2] | outcome [3] | Potency [5] | Potency [9] | activity change, positive = activation [10, 11] 3.51% [at 42.5 µM] | Potency [7] | Potency [8]

CCn1ccnc1CC1COc2ccccc2O1 (centres undefined)
inactive: Potency [1] | Potency [2] | outcome [3] | Potency [5] | Potency [9] | activity change, positive = activation [10, 11] 8.29% [at 42.5 µM] | Potency [6] | Potency [7] | Potency [8]

NS(=O)(=O)c1ccc(C(=O)O)cc1
inactive: Potency [1] | Potency [2] | outcome [3] | Potency [5] | Potency [9] | activity change, positive = activation [10, 11] 9.6% [at 42.5 µM] | Potency [6] | Potency [7] | Potency [8]

COc1ccc2c(c1)c(CC(=O)OCC(=O)O)c(C)n2C(=O)c1ccc(Cl)cc1
inactive: Potency [1] | Potency [2] | outcome [3] | outcome [4] | Potency [9] | Potency [6] | Potency [7] | Potency [8]

N[C@@H](C(=O)N[C@@H]1C(=O)N2C(C(=O)O)=C(Cl)CS[C@H]12)c1ccccc1
inactive: activation [1] -0.277% [at 8.39 µM] | activity change, negative = cytotoxicity [2] 1.81% [at 6.97 µM] | activation (H2AX phosphorylation) [3] 0.237% [at 14 µM] | activity change, negative = cytotoxicity [5] -0.534% [at 14 µM] | activity, negative = inhibition [9] 7.8% [at 8.39 µM] | activity change, positive = activation [10, 11] 4.35% [at 8.39 µM] | activity change, negative = cytotoxicity [6] 0.732% [at 6.97 µM] | activity change, negative = cytotoxic [7] 8.14% [at 6.97 µM] | cytotoxicity [8] 2.09% [at 6.97 µM]

COC(=O)C1=C(C)NC(C)=C(C(=O)OC)C1c1ccccc1[N+](=O)[O-]
54.5 µM (active) and inactive: Potency [1]
inactive: outcome [3] | Potency [5] | Potency [9] | activity change, positive = activation ([10]; at 42.5 µM (top of the series)) -8.97% | activity change, positive = activation ([10]; at 92.4 µM (top of the series)) -13.3% | Potency [6] | Potency [7] | Potency [8]
49 µM (active) and inactive: Potency [2]

CS(=O)(=O)O
inactive: Potency [1] | Potency [2] | outcome [3] | outcome [4] | Potency [9] | activity change, positive = activation [10, 11] 3.34% | Potency [6] | Potency [8]

COCCc1ccc(OCC(O)CNC(C)C)cc1 (centres undefined)
inactive: Potency [1] | Potency [2] | outcome [3] | Potency [5] | Potency [9] | activity change, positive = activation ([10]; at 42.5 µM (top of the series)) 5.48% | activity change, positive = activation ([10]; at 92.4 µM (top of the series)) -13% | Potency [6] | Potency [7] | Potency [8]

Cc1cccc(C)c1NC(=O)C(C)N (centres undefined)
inactive: Potency [1] | Potency [2] | outcome [3] | Potency [5] | Potency [9] | activity change, positive = activation [10, 11] 3.88% [at 42.5 µM]
active: Potency [8] 21.3 µM

C=CCCCCCCCCC=O
inactive: Potency [1] | Potency [2] | outcome [3] | outcome [4] | Potency [9] | Potency [7] | Potency [8]

CN1CCCC1
inactive: Potency [1] | Potency [2] | outcome [3] | outcome [4] | Potency [9] | activity change, positive = activation [10, 11] 4.55% | Potency [6] | Potency [7] | Potency [8]

CC(C)(c1ccc(O)cc1)c1ccc(O)cc1
inactive: Potency [1] | Potency [2] | outcome [3] | outcome [4] | activity change, positive = activation [10, 11] -29.8% and -30.2% | Potency [8]
active: Potency [9] 30.3 µM

O=C(O)CCCl
inactive: Potency [1] | Potency [2] | outcome [3] | outcome [4] | Potency [9] | activity change, positive = activation [10, 11] -15.3% | Potency [7] | Potency [8]

CCn1nc(C(=O)O)c(=O)c2cc3c(cc21)OCO3
inactive: Potency [1] | Potency [2] | outcome [3] | Potency [5] | Potency [9] | activity change, positive = activation [10, 11] 7.18% [at 42.5 µM] | Potency [6] | Potency [7] | Potency [8]

CC(C)(C)c1nnc(NS(=O)(=O)c2ccccc2)s1
inactive: Potency [1] | Potency [2] | outcome [3] | outcome [4] | activity change, positive = activation [10, 11] -14.8% [at 42.5 µM] | Potency [6] | Potency [7] | Potency [8]
